Results published in PubChem BioAssay (NCI).
Compounds without any hit were thinned out: in the full panel of roughly 83,000, 20% have a hit.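 Values shown are percent growth following 48 h exposure of cells in 96-well plates to a single concentration of compound; below 10 was considered active.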 Values without a mark were called inactive. Active and inactive are the calls of the source.

Assays:
Test in all cases: NCI-60 one-dose screen, 48 h (100 = growth as untreated, 0 = no growth, -100 = all killed)
Settings in all cases: 10 µM unless noted
[1] = tested on: T-47D breast
[2] = tested on: BT-549 breast
[3] = tested on: MDA-MB-435 melanoma
[4] = tested on: SW-620 colon
[5] = tested on: MCF7 breast
[6] = tested on: HCT-116 colon
[7] = tested on: HCC-2998 colon
[8] = tested on: KM12 colon

Structure (SMILES)	growth [1]	growth [2]	growth [3]	growth [4]	growth [5]	growth [6]	growth [7]	growth [8]
O=C1C(=O)N(CCCCn2cc(-c3ccccc3)nn2)c2ccccc21	93.4%	96.7%	108%	104%	94.9%	101%	117%	104%
O=C1c2cc3c(cc2-c2c1c1ccc(Cl)cc1c(=O)n2C[C@H](O)[C@@H](O)[C@H](O)CO)OCO3	-8.86% (active)	-1.82% (active)	-39.2% (active)	2.65% (active)	1.66% (active)	11.1%	16.3%	7.14% (active)
Brc1ccc2c(c1)c(-c1nc(-c3c[nH]c4ncccc34)cs1)cn2CCCN1CCCCC1	45%	72.8%	-84% (active)	-63.5% (active)	-68.1% (active)	-62.7% (active)	34.8%	14.5%
CC(=O)O[C@@H]1CCN2C(=O)N(C)c3ccccc3[C@@H]2C1	92.8%	108%	107%	113%	94.6%	102%	104%	116%
Cn1c(/C(C#N)=C/c2ccc3ccccc3c2)cc2ccccc21	73.4%	-16.6% (active)	-14.7% (active)	26.4%	14.1%	8.56% (active)	16.9%	15.1%
O=C(NC(Cc1cn(Cc2ccccc2)cn1)C(=O)O)OCC1c2ccccc2-c2ccccc21 (stereo not drawn)	112%	97.2%	113%	104%	104%	90.8%	113%	101%
O=C1NC(c2ccc(Cl)c(Cl)c2)=C/C1=C\c1ccccc1	12.5%	86.2%	86.6%	56.8%	63.1%	26.5%	103%	89.2%
N#C/C(=C\c1ccc(-c2cccc(C(F)(F)F)c2)o1)c1nc(-c2ccco2)cs1	-17.6% (active)	97%	102%	104%	22.4%	91.7%	29.5%	65.5%
COc1ccccc1-n1cnc(N)c1C(=O)c1cc(OC)c(OC)c(OC)c1	49.8%	47.1%	-15% (active)	23.7%	12.4%	24.5%	61.7%	16.1%
Cc1ccc(Sc2sc(-c3ccccc3)nc2[P+](c2ccccc2)(c2ccccc2)c2ccccc2)cc1	-9.83% (active)	-15.4% (active)	-16.3% (active)	8.24% (active)	-4.53% (active)	-14.3% (active)	-11.2% (active)	-37.6% (active)
CCN1CCN(c2nc(C)cc(N(CCCNc3ccnc4cc(Cl)ccc34)Cc3ccco3)n2)CC1	68.4%	54.5%	4.03% (active)	39.3%	32.3%	42.5%	88%	67.9%
COc1ccc2c(c1)C/C(=C\c1cc(-c3cc(OC)c(OC)c(OC)c3)n[nH]1)C2=O	73.4%	85.2%	91.5%	91.1%	56.3%	81.9%	102%	85%
CN(C)c1cccc2[nH]c(-c3[nH]ncc3Nc3ccnc(N)n3)nc12	-18.3% (active)	-31.5% (active)	-90% (active)	-5.42% (active)	-46.1% (active)	-40.8% (active)	-41.9% (active)	-31.8% (active)
Fc1ccc(Nc2ccc3c(OCCCN4CCOCC4)cccc3n2)cc1F	78%	86.1%	78.7%	47.6%	61.3%	78.5%	66.3%	16.1%
CC(=O)n1c(/C(C#N)=C/c2ccc(N(C)C)cc2)cc2ccccc21	35.8%	17.7%	2.22% (active)	24.6%	20.1%	27.7%	50.5%	31.6%
CCCCCCCC(=O)SCC/C=C/[C@@H]1CC(=O)NCc2cccc(n2)CN(Cc2ccc3ccccc3c2)CC(=O)N[C@@H](C(C)C)C(=O)O1	44.5%	88.1%	37.4%	76.8%	26.5%	5.36% (active)	49.5%	38.8%

Structure (SMILES)	growth [1]	growth [2]	growth [3]	growth [4]	growth [5]	growth [6]	growth [7]	growth [8]
N#Cc1cnc2cc(OC[C@@H](O)CO)c(NC(=O)CC3CSSC3)cc2c1Nc1ccc(OCc2cccc(F)c2)c(Cl)c1	-60.9% (active)	-71% (active)	-85.2% (active)	-74.8% (active)	-58.8% (active)	-60.5% (active)	-78.2% (active)	-79.6% (active)
COc1ccc(-c2nc3c(c(C)nn3-c3ccc(F)cc3)c(=O)[nH]2)cc1	20.2%	76.3%	74.7%	74.6%	73.7%	48.5%	98.4%	84.4%
C=C(C)[C@@H]1CC[C@]2(/C=N/Nc3ccncc3)CC[C@]3(C)[C@H](CC[C@@H]4[C@@]5(C)CCCNC(C)(C)[C@@H]5CC[C@]43C)[C@@H]12	64.5%	77.2%	86.7%	41.4%	63.2%	43.8%	71.3%	82.1%
CCCCC(=O)OC1CCCCC1C (stereo not drawn)	95.2%	85.2%	101%	105%	103%	81%	111%	99.2%
COc1ccc2c(c1)C/C(=C\c1cc(-c3ccc4c(c3)OCO4)n[nH]1)C2=O	23%	93.9%	93%	96.6%	34.8%	93.3%	105%	85.7%
O=c1c2sc3ncc(Br)cc3c2ncn1-c1cccc(Cl)c1	61.9%	78.9%	75.2%	58.8%	94.2%	27.4%	104%	72.2%
COc1cc2nc(Cl)nc(Nc3cccc(C(=O)/C=C/c4ccc(Br)cc4)c3)c2cc1OC	72.4%	79.7%	89.6%	15.1%	31.7%	15.8%	104%	78.1%
CC1=NN(c2ccc(S(=O)(=O)O)cc2Cl)C(=O)C1	97.8%	116%	107%	107%	94.4%	93%	83.1%	137%
CC(=O)Nc1cc(F)cc(C(F)(F)F)c1Cl	96.7%	95.8%	99.3%	95.2%	91.5%	94.1%	98.4%	96.3%
COc1cc2ncnc(Nc3ccc(OCc4cccc(F)c4)c(Cl)c3)c2cc1NC(=O)C1CCCC1	24.9%	103%	89.4%	98.4%	84.4%	83.4%	103%	94.9%
Cn1c(=O)c2c(ncn2CC(=O)Nc2ccc(S(N)(=O)=O)cc2)n(C)c1=O	93.2%	92.8%	108%	103%	98.6%	92.7%	114%	101%
CCc1ccccc1NC(=O)c1sc2nc3c(cc2c1N)CCCC3	34.6%	48.4%	1.18% (active)	26.7%	19.8%	18.7%	78.9%	27.9%
NC1(N)C=CC2=C(C=C1)C1(N)C3=C(C=CC(N)(N)C=C3)N2C2(N)C3=C(C=CC(N)(N)C=C3)N1C1=C2C=CC(N)(N)C=C1	74.5%	52.4%	89.8%	95.4%	76.2%	90.2%	105%	93.6%
NC1=NN(c2ccccc2)C(=O)/C1=C/c1ccc(Cl)cc1	74.1%	104%	105%	101%	96.6%	100%	109%	103%
CC(C)C[C@@H](NC(=O)[C@@H](Cc1ccccc1)NC(=O)c1cnccn1)B1O[C@H]2[C@H](O)[C@@H](C(=O)NCCCC[C@@H]3NC(=O)[C@@H](Cc4ccccc4)NC(=O)[C@H](CC(=O)O)NC(=O)CNC(=O)[C@H](CCCN=C(N)N)NC3=O)O[C@@H](CN)[C@H]2O1	-70.4% (active)	-66.1% (active)	-78.1% (active)	-47.7% (active)	-17.1% (active)	-50% (active)	-78.9% (active)	-43.9% (active)
